The results in this text go back to PubChem BioAssay AID1851 (National Center for Advancing Translational Sciences (NCATS), 2009).

Molecules are shown by their SMILES. Several values for one entry are separate records, joined by “and”; a condition that tells them apart may be missing. Equal entries are not always repeated. Out of some 16,000 compounds screened, about 5,100 (32%) were called active. About 25% were inconclusive and are not listed. Some of the results follow. Values without a mark were called inactive. Calls follow the shape of the dose curve; as a rule, active = well fitted curve in the direction sought with a large enough effect; inconclusive = small, poorly fitted or top-dose-only effect, or effect the other way; inactive = no such curve, though single readings can be large or run the other way.
% is scaled to controls: 0 for no effect and ±100 for the full control effect.

Chain of Cytochrome P450 3A4 (Homo sapiens) (P08684 whole entry, looked up): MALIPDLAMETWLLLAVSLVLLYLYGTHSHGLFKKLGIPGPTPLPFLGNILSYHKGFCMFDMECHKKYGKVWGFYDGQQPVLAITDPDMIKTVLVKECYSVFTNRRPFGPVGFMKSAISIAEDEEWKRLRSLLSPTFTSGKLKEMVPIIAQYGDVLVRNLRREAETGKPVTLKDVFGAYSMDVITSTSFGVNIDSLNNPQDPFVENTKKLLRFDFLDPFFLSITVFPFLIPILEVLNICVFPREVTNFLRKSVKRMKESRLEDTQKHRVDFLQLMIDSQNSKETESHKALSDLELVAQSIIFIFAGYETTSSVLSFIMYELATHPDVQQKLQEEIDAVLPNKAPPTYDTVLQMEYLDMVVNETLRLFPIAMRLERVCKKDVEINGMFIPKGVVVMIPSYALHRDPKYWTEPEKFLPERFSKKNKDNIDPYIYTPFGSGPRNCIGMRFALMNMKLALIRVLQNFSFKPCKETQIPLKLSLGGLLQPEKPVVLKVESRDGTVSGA

This experiment addresses Cytochrome P450 3A4 (Homo sapiens) (UniProt P08684). Nature of the experiment: Cytochrome panel assay with activity outcomes. The settings on record: recombinant CYP, pro-luciferin dealkylation, luminescence, p450-cyp3a4; series mostly up to 57.1 µM; activity, negative = inhibition: at the top concentration.
With `CC(C)(C)N1C(=O)[C@H]2[C@@H]3[C@H](O)[C@H](O)CC(=O)[C@H]3CC[C@H]2C1=O`, the activity, negative = inhibition is -16.1% [at 11.4 µM] and -10.3% [at 11.4 µM].

In the case of `Cn1cc(-c2nc3cnc(N4CCNCC4)nc3n(CCc3ccccc3)c2=O)c2ccccc21`, the AC50 was 12.6 µM (active).

For `OC[C@H]1NC[C@@H](O)[C@@H](O)[C@H]1O`, the “activity, negative = inhibition” value is -12.1%.

On to `Cc1ccc(S(=O)(=O)CCCS(=O)(=O)c2ccc(C)cc2)cc1`, for which the AC50 was 12.6 µM (active).

Regarding `COc1ccccc1N1CCN(C[C@@H]2CN3C(=O)N(C)c4ccccc4C3=N2)CC1`, the AC50 is 15.8 µM (active).

As for `Cc1c(Cl)cccc1NC(=O)c1ccc(-n2ccnc2)nc1`, the AC50 was 0.0398 µM (active).

As to `COc1ccc2nc3c(c([Si](C)(C)C(C)(C)C)c2c1)Cn1c-3cccc1=O`, the AC50 was 1.58 µM (active).

Turning to `Cc1cccn2c(=O)c3cc(C(=O)N4COCC4(C)C)n(C)c3nc12`, the “activity, negative = inhibition” value is -25.8%.

As for `COC(=O)c1cc(NC(=O)CC2NC3CCCCC3NC2=O)cc(C(=O)OC)c1` (stereo not drawn), the AC50 was 28.2 µM (active).

Take `CC(C)(C)N(NC(=O)Nc1ccccc1)C(=O)c1ccccc1Cl`: the AC50 is 14.1 µM (active).

In the case of `Cc1cccc(N(CC(=O)NC2CCCC2)C(=O)c2cc3cc4cccc(C)c4nc3s2)c1C`, the AC50 is 4.47 µM (active).

As for `Cc1ccc(C(=O)Nc2cc3c(oc2=O)CCCC3=O)cc1`, the AC50 entry is “inactive”.

As for `COCCCn1c(=S)[nH]c2ncccc2c1=O`, the “activity, negative = inhibition” value is -24.6%.

Take `Clc1ccccc1CSc1nnc(/C=C/c2ccccc2)o1`: the “activity, negative = inhibition” value is -23.3%.

In the case of `COc1ccc(C(C(=O)NC2CCCCC2)N(C(=O)c2sc(C)nc2C)c2ccc(OC)cc2)cc1` (stereo not drawn), the AC50 is 12.6 µM (active).

Regarding `C[C@@H]1NCC[C@H](CC(=O)O)[C@H]1CC(=O)O`, the “activity, negative = inhibition” value was 0.412% [at 11.4 µM].

With `Cc1ccccc1-c1nccc(NCc2cccs2)n1`, the AC50 was 2 µM (active).

Take `Fc1ccc(Nc2ncncc2-c2ccoc2)cc1`: the AC50 was 0.501 µM (active).

Consider `COC(=O)[C@@]1(Cc2ccc(F)cc2)[C@H]2c3cc(C(=O)N4CCCC4)n(Cc4cccc5ccccc45)c3C[C@H]2CN1C(=O)c1ccccc1`, for which the AC50 was 2 µM (active).

In the case of `COCCn1c(=O)c(CCc2ccccc2)nc2cnc(N(C)C)nc21`, the AC50 is 15.8 µM (active).

With `O=C(Nc1cccnc1)c1ccc2snnc2c1`, the AC50 was 11.2 µM (active).

As to `CCCNC(=O)OC[C@@H]1O[C@H](CCO/N=C\C[C@H]2C=C[C@H](OC(C)=O)[C@@H](COC(C)=O)O2)C=C[C@@H]1Oc1ccc(OC)cc1`, the AC50 is 3.98 µM (active).

For `Cc1cccc(Oc2coc3cc(OC(=O)c4cccs4)ccc3c2=O)c1`, the AC50 is 11.2 µM (active).

Turning to `ClC(Cl)(Cl)C(N1CCN(c2ccccc2)CC1)N1CCN(c2ccccc2)CC1`, the activity, negative = inhibition is -3.89% [at 11.4 µM].

For the compound `O=C1c2cccnc2C(O)N1C1CCCCC1` (stereo not drawn), the “activity, negative = inhibition” value was -14.1%.

Take `CN(C)CCNc1ncnc2c1sc1nc(N3CCOCC3)c3c(c12)CC(C)(C)SC3`: the “activity, negative = inhibition” value is -10.7%.

For the compound `COc1cc(CNC2CCCC2)cc(Cl)c1OCc1ccccc1Cl`, the AC50 was 5.62 µM (active).

Take `CC(C)C12CN3CC(C(C)C)(CN(C1)C3c1ccco1)C2=O` (stereo not drawn): the activity, negative = inhibition was -2.45% [at 2.29 µM].

With `NS(=O)(=O)c1ccc(N=Nc2c[nH]c(=O)c(O)c2)cc1`, the activity, negative = inhibition is -19.5% [at 11.4 µM].

Consider `O=S(=O)(c1ccccc1)c1cnc(-c2cccnc2)nc1-c1ccc(Cl)cc1Cl`, for which the AC50 was 2.82 µM (active).

Consider `COC(=O)c1ccc(N2CCN(CC(=O)c3ccc(-c4ccccc4)cc3)CC2)c([N+](=O)[O-])c1`, for which the activity, negative = inhibition is 15.7% [at 2.29 µM].

For `COc1cc2c(cc1OC)C(C(=O)Nc1ccc3c(c1)OCCO3)C(c1cccnc1)N(C)C2=O` (stereo not drawn), the AC50 is 28.2 µM (active).

In the case of `O=C(CCCC(=O)OCC(=O)c1ccc(Cl)cc1Cl)Nc1cc(C(F)(F)F)ccc1Cl`, the AC50 is 22.4 µM (active).

Turning to `CC12CCC(C(=O)O)(C/C1=N\O)C2(C)C` (stereo not drawn), the “activity, negative = inhibition” value was -2.34%.

Take `N#CCCn1c(=O)c(-c2ccc(F)cc2)nc2cnc(Oc3cccc(Cl)c3)nc21`: the “activity, negative = inhibition” value was -20.7%.

Take `Cc1ccc(C2C(C=Nc3c(C)n(C)n(-c4ccccc4)c3=O)=C(c3ccccc3)Oc3ccccc32)cc1` (stereo not drawn): the “activity, negative = inhibition” value was -22.8%.

With `COc1ccc(OC)c(C2C(C(=O)Nc3nc4ccccc4s3)=C(C)NC3=C2C(=O)CCC3)c1` (stereo not drawn), the AC50 is 2.24 µM (active).

As to `C=CCOc1ccccc1OC[C@H](O)CNC(C)C`, the activity, negative = inhibition was -0.918% [at 25.6 µM].

For `CC(C)Cc1nnc(NC(=O)c2ccc([N+](=O)[O-])cc2)s1`, the “activity, negative = inhibition” value is 17.9%.

For the compound `Cn1c(C(=O)N2COCC2(C)C)cc2c(=O)n3ccccc3nc21`, the “activity, negative = inhibition” value is -15.4%.

Regarding `CCN(CC)S(=O)(=O)c1ccc(OC)c(NC(=O)c2cc([N+](=O)[O-])ccc2Cl)c1`, the AC50 was 12.6 µM (active).

With `Oc1ccc(/C=N/NC(=S)NCc2ccco2)cc1`, the activity, negative = inhibition is -2.66% [at 2.29 µM].

Turning to `C=CC[C@@H]1C=C[C@@H](O/N=C(/C)CCC(=O)OC[C@@H]2O[C@H](C#Cc3ccccc3)C=C[C@@H]2Oc2ccc(C)cc2)[C@@H](CO)O1`, the AC50 is 5.01 µM (active).

In the case of `C/C(=N\NC(=O)c1ccc(Cl)cc1)c1cccc(NC(=O)C(C)C)c1`, the AC50 was 15.8 µM (active).

As for `CCOc1cc(NC(=O)c2ccccc2[N+](=O)[O-])c(OCC)cc1NC(=O)CC(C)C`, the activity, negative = inhibition is 3.38% [at 2.29 µM].

For the compound `C=CC[C@@H]1C=C[C@H](Oc2ccc(C)cc2)[C@H](COC(=O)NCc2cccc3ccccc23)O1`, the AC50 was 3.16 µM (active).

In the case of `O=C1c2ccc3c4c(ccc(c24)C(=O)N1c1ccc2ccccc2c1)CC3`, the “activity, negative = inhibition” value was -10.2%.

For `O=C(c1csnn1)N1CCC2(CC1)CN(Cc1cc(C(F)(F)F)cc(C(F)(F)F)c1)C2`, the “activity, negative = inhibition” value was -23.4%.
